According to PubChem BioAssay AID431 (Sanford-Burnham Center for Chemical Genomics, 2006):
Out of some 63,000 compounds screened, about 1,100 (1.7%) were called active. The entries come from a sample that favours actives as a whole. Measured potencies and affinities stand elsewhere. Unmarked numbers belong to inactive results.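 The calls were made as follows: active = compounds whose percent cytotoxicity in the single-dose primary screen, scaled between solvent and toxic-drug controls, exceeds 50; inactive = the rest.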

Assay: cytotoxicity in KRAS-transformed pancreatic duct cells, primary screen, cell-based, fluorescence, HTS (AID 431);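 also: 0% = DMSO solvent wells and 100% = doxorubicin-treated wells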
Settings: HPDE-C7K KRASV12 cells, Alamar Blue viability, 48 h; at 10 µM; active compounds read high

SMILES | cytotoxicity
CCSC1=C(C#N)C(c2ccccc2OC)CC(=O)N1 (configuration not stated) | -0.5%
O=C(O)c1ccc2cccc(Cl)c2c1O | 24.3%
COc1ccc(S(=O)(=O)N(C)CC(=O)NC2CC2)cc1 | -20.5%
Cc1noc(C)c1CSc1ncnc2ccccc12 | 18.6%
CC1CN(S(=O)(=O)c2cn(C)c(=O)n(C)c2=O)CC(C)O1 (configuration not stated) | 14.8%
COc1ccc(OC)c(Nc2cc(C(=O)NCCCN3CCOCC3)c3ccccc3n2)c1 | 1.8%
Nc1nc(F)nc2c1ncn2[C@@H]1O[C@H](CO)[C@@H](O)[C@@H]1O | 42.7%
CCCc1cc(=O)[nH]c(SCC(=O)Nc2ccc(OC(F)F)cc2)n1 | -7.3%
CCOc1ccc2c(c1)N(C(=O)CN1C(=O)CCC1=O)C(C)(C)C=C2C | -12.2%
CCOc1ccccc1N(CC(=O)NC1CCCC1)C(=O)CCCC(=O)Nc1ccccn1 | -29.3%
Cc1cccc(-n2c(CNC(=O)c3ccc(S(=O)(=O)N4CCCC4)cc3)n[nH]c2=S)c1 | -12%
CCN(CC)c1ccc2c(C)c(-c3ccc(N)cc3)c(=O)oc2c1 | 82.1% (active)
COc1ccc(C(C(=O)OC(C)CN(C)C)c2ccccc2)cc1 (configuration not stated) | -8.5%
N=c1c(C(=O)NC2CCCC2)cc2c(=O)n3ccccc3nc2n1CCN1CCOCC1 | -8.1%
O=c1c2ccccc2[nH]c(=S)n1CCN1CCN(Cc2ccccc2)CC1 | 0.6%
Nc1ccc(-c2nc3ccc(-c4nc5ccccc5o4)cc3[nH]2)cc1 | 66.5% (active)
N#Cc1c2n(cnc1=O)CCCCC2 | 0%
CCc1nnc(NC(=O)OCc2ccccc2)s1 | -11.2%
O=C(Cc1ccc(Cl)cc1)Nc1ccc(-c2nnc(-c3ccco3)o2)cc1 | 4.4%
CCN1CCN(CC(=O)n2c3c(c4ccccc42)CC(C)CC3)CC1 (configuration not stated) | 16.2%
CC(C)Oc1cccc(C(=O)Nc2ccccc2N2CCOCC2)c1 | -2.7%
CCOc1cc(C(=O)O)cc(Cl)c1OCC#N | -16.2%

SMILES | cytotoxicity
CCSc1nnc([C@@H]2CCCN2C(=O)OC(C)(C)C)o1 | -8.4%
Cc1c(N=C2SCC(=O)N2c2c(C)n(C)n(-c3ccccc3)c2=O)c(=O)n(-c2ccccc2)n1C | 15.2%
Cc1nc2ccccc2c(=O)n1/N=C/c1c(O)ccc2oc3c(c12)CCCC3 | 72.1% (active)
COc1cccc2[nH]c3c(N4CCN(Cc5ccc6c(c5)OCO6)CC4)ncnc3c12 | 44.8%
CCCn1c(SCC(=O)NC(=O)NCc2ccco2)n[nH]c1=O | -2.3%
CCOC(=O)C(CCC#N)(CCC#N)C(=O)OCC | -1.4%
CC1(C)Cc2c(sc3c2c(=N)n(Cc2ccco2)c(=O)n3CC(=O)Nc2ccc(Cl)cc2)CO1 | 52.6% (active)
CCc1cc2c(N3CCN(c4nnc(CC)s4)CC3)ncnc2s1 | 19.4%
CC(=O)N1CCc2cc(C(=O)CN3CCN(c4cccc(Cl)c4)CC3)ccc21 | -4%
COc1ccc(C(N)=O)cc1NC(=O)CC(O)(C(F)(F)F)C(F)(F)F | -2%
CCn1ncc(C2=NOC(C(=O)NCc3ccccc3)C2)c1C (configuration not stated) | 48.7%
CCCC(=O)Nc1ccc(Cl)c(NC(=O)c2ccco2)c1 | 3.9%
N#Cc1nc(Cc2ccccc2)oc1NCc1cccnc1 | -11.2%
O=C(c1ccco1)N1CCN(c2ncnc3c2cnn3-c2ccccc2)CC1 | -0.8%
COc1ccc(C(C)(C)C)cc1NC(=O)Nc1ccc2c(c1)OCO2 | 50.7% (active)
CCNC(=O)CCC(=O)Nc1cc(Cl)ccc1C | -14.8%
Cc1cc(C(=O)OCC(=O)NC(=O)NC(C)(C)C)c(C)o1 | -3.4%
CCC(=O)Nc1cc(-c2nn(C)c(=O)c3ccccc23)ccc1N1CCCCC1 | 2%
CCCc1[nH]nc2c1C(c1ccncc1)C(C#N)=C(N)O2 (configuration not stated) | -1.2%
c1ccc(Cn2nnc3c(N4CCCCCC4)ncnc32)cc1 | -2.6%
CCOc1cc(S(=O)(=O)NCCN2CCOCC2)c(C)cc1C | -17.8%
CCOC(=O)c1c(C)oc2c1c(C=NC1CCS(=O)(=O)C1)c(O)c1ccccc12 (configuration not stated) | 23.8%

SMILES | cytotoxicity
COc1cccc(C2CC(c3ccc(C)cc3)Nc3nc(N)nn32)c1 (configuration not stated) | 1.4%
CCC(=O)NC1(C(F)(F)F)C(=O)Nc2c1c(=O)n(C)c(=O)n2C (configuration not stated) | -2.3%
COc1ccc(NC(=O)C2CC2)cc1-n1cnnn1 | -12.2%
N#Cc1c(NC(=O)CN2CCOCC2)oc(-c2ccccc2)c1-c1ccccc1 | 10.6%
O=C(CSc1nc2ccccc2s1)Nc1ncccn1 | -2%
CCCC(=O)N1CCN(S(=O)(=O)c2cc(Cl)ccc2OC)CC1 | -3.6%
CCOC(=O)/C=C1\NC(C)(C)Cc2cc(OC)c(O)cc21 | 5.5%
O=C(CSc1nnnn1-c1ccccc1)CSc1nnnn1-c1ccccc1 | 3%
O=C(CCN1CCN(c2ccccc2F)CC1)Nc1ccccc1F | -5.4%
O=C1CC(N2CCN(c3nc4ccccc4s3)CC2)C(=O)N1Cc1cccs1 (configuration not stated) | 5.6%
COc1cc(C)c(C#N)c(OC)n1 | 0%
CC(C)C(=O)N1CCc2cc(-c3csc(N)n3)ccc21 | -1%
CCCCn1c(NC(=O)CC)c(C#N)c2nc3ccccc3nc21 | -5.1%
O=C(CC(SCc1ccco1)c1ccc(O)cc1)c1cccs1 (configuration not stated) | 57.7% (active)
O=c1n(Cc2ccccc2Cl)c2sc3c(c2c2ncnn12)CCCC3 | -12.2%
Cc1ccc(SCc2nc(-c3ccccc3)no2)cc1 | -10.8%
CCCCCC(=O)Nc1cccc(-c2nc3ncccc3o2)c1 | -7%
CCN(CC)CCCN1C(=O)C(=O)/C(=C(/O)c2cc(C)ccc2C)C1c1cccnc1 (configuration not stated) | -4.8%
CCOc1ccc(C2=Nn3c(nnc3-c3ccccc3OC)SC2)cc1 | 66.6% (active)
CCCCN(CC)S(=O)(=O)c1ccc(C(=O)Nc2nnc(-c3ccccc3Cl)o2)cc1 | 58.3% (active)
C=CCOC(=O)C1=C(C)NC(SCC(=O)N(CC)CC)=C(C#N)C1c1ccco1 (configuration not stated) | -4.1%
O=C(NCCN1CCN(c2ccccc2F)CC1)C1c2ccccc2C(=O)N2CCc3ccccc3C12 (configuration not stated) | -3.5%

SMILES | cytotoxicity
O=C(O)CCC(=O)OCC1CCCO1 (configuration not stated) | -8.8%
COC(=O)C1=C(N)OC2=C(C(=O)CC(C)(C)C2)C1c1ccoc1 (configuration not stated) | -4%
Cn1c(NCCCN2CCOCC2)nc2c1c(=O)n(Cc1ccc(Cl)cc1)c(=O)n2C | 28.8%
COc1ccc2c(c1)N1CCN=C1N2C | -12%
OC1C[N+]2(CCCCC2)C1 | -0.4%
Cc1cc(N2C(=O)C(=O)/C(=C(/O)c3ccc(F)cc3)C2c2ccc(F)cc2)no1 (configuration not stated) | 16.6%
Cc1n[nH]c(C)c1S(=O)(=O)Nc1ccc2c(c1)OCCO2 | 4.3%
c1coc(-c2nc3ccccc3nc2-c2ccco2)c1 | -6.2%
O=C(Nc1nccs1)Oc1ccccc1 | 0.7%
CCN(CC)CCNC(=O)C1CCC(=O)N(c2ccc(OC)cc2)C1c1ccc(F)cc1 (configuration not stated) | 5.4%
Oc1ccc(CN2CCCc3ccccc32)c2cccnc12 | 36.7%
O=C(Nc1ccc(N2CCOCC2)c(Cl)c1)c1ccco1 | -11.5%
C/C(N)=C(/C#N)C(=O)CSc1nc2cc(Cl)ccc2s1 | 12%
O=S(=O)(Nc1cccc2cccnc12)c1ccc(S(=O)(=O)N2CCCC2)cc1 | 70.3% (active)
CCOc1cccc(-c2nc3cc(C)ccc3o2)c1 | -4.3%
COC(=O)c1ccccc1NC(=O)c1ccc(COc2ccccc2)o1 | 10.5%
Cc1nn(-c2nc3ccccc3s2)c(N)c1-c1ccccc1 | 5.2%
CCN(CC)C(=O)CSc1ncnc2c1nnn2-c1ccc(OC)cc1 | -10.4%
CCn1c(SCC(=O)c2ccc(Cl)cc2)nnc1-c1ccoc1C | 12.2%
CCCSc1nnc(NC(=O)Nc2ccc(F)cc2)s1 | 75.2% (active)
N#CC1=C(N)Oc2n[nH]c(-c3cccs3)c2C1c1ccsc1 (configuration not stated) | -8.3%
CN1Cc2cc(C(=O)c3cc(Cl)cc(CSc4ncccn4)c3O)cnc2NC1=O | 66.2% (active)

SMILES | cytotoxicity
C/C(Cl)=C\Cn1c(N2CCCCCC2)nc2c1c(=O)n(C)c(=O)n2C | 12%
Cc1ccc(C)c(NC(=O)c2nnn(Cc3ccccc3C)c2N)c1 | -4.9%
C=C(C)COc1ccc(-c2nc(N)ncc2-c2ccc(OC)cc2)c(O)c1 | 120% (active)
Cc1c(NCc2nc3ccccc3[nH]2)c(=O)n(-c2ccccc2)n1C | -7.6%
COCCCN1C(=O)c2[nH]nc(-c3ccccc3O)c2C1c1cccc(Cl)c1 (configuration not stated) | 18.6%
Cc1ccc(-n2ncc3c(N4CCCC4)ncnc32)c(C)c1 | 1.2%
Cc1c(C#N)c2ccccc2n1CC(=O)NCCc1c[nH]c2ccccc12 | -3.8%
CCOc1c(Br)cc(CNc2ncn[nH]2)cc1OC | 2.8%
Nc1nonc1C(=O)NCCNCc1cc(Br)ccc1OCc1ccccc1F | 17.1%
COC(=O)c1[nH]c2c(c1C)C(=O)CC(c1ccc(C)cc1)C2 (configuration not stated) | -3.1%
FC(F)(F)c1cccc(-c2ccc(-c3csnn3)o2)c1 | -13.4%
Cc1c(NC(=O)COC(=O)c2cc3c4ccccc4n(C)c3s2)c(=O)n(-c2ccccc2)n1C | 19.8%
Cc1c(C(=O)N2CCCCC2)sc(NC(=O)C2CC2)c1C#N | 2.5%
O=C(c1ccc(F)cc1)c1ccc(N2CCCC2)cc1 | -11%
COc1cc(OC)cc(C(=O)Nc2ccc(-c3nc4ccccc4o3)cc2)c1 | 73.9% (active)
c1csc(C2C3=C(Nc4ncnn42)c2ccccc2OC3)c1 (configuration not stated) | 8.9%
Cc1c(C(=O)N2CCN(C)CC2)oc2c1C(=O)CC(C)(C)C2 | -40.9%
Clc1ccc(Cn2ncc3c(NCc4ccco4)ncnc32)c(Cl)c1 | 60.9% (active)
Cc1ccc(S(=O)(=O)Nc2cccc(-c3cn4ccsc4n3)c2)cc1 | 64% (active)
